Test results as given in paper PMC4336329 (PLoS ONE, 2015).
The campaign covered roughly 310,000 compounds. About 14,000 (4.5%) showed an effect of 50% or more. The effect is printed as a negative number. The sample as a whole holds a higher share of strong results than the screen did.

target: human ether-à-go-go-related gene (hERG) potassium channel (human, UniProt Q12809); test: primary screen, population patch clamp on CHO cells stably expressing hERG; higher = less effect of the substance
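Further: peak tail current of the secondary pulse compared with the same well before compound.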

Sequence of human ether-à-go-go-related gene (hERG) potassium channel (Q12809 whole entry, looked up): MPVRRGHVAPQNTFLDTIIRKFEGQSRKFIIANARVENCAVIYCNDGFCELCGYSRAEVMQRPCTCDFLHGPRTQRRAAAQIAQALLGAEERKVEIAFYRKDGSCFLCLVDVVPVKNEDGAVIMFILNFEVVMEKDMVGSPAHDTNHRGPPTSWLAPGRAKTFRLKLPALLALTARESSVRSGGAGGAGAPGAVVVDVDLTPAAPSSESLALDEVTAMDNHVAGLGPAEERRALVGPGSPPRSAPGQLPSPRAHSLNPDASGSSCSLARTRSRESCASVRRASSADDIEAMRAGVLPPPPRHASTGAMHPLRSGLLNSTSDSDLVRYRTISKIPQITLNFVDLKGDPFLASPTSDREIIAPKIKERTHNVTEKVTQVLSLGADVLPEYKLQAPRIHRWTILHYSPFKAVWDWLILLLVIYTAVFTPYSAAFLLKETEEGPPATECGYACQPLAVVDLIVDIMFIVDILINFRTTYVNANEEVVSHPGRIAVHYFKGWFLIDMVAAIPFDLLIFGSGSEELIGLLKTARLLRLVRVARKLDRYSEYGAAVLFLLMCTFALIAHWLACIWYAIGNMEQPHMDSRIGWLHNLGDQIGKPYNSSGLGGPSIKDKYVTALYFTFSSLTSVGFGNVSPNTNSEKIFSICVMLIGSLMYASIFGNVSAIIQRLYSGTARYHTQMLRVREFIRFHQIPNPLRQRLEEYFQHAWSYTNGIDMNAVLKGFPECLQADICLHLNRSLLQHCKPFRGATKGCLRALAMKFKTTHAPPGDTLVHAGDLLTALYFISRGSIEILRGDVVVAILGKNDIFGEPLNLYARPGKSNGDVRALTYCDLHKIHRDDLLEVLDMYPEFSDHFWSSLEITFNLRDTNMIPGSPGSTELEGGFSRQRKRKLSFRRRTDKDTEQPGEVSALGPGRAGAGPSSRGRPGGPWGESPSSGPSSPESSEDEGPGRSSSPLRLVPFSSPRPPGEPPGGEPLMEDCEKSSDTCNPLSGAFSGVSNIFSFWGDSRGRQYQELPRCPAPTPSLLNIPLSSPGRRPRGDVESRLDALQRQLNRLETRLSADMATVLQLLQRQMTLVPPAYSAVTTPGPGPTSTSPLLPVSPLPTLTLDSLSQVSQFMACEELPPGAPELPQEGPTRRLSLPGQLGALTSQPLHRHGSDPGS

SMILES | hERG current change (%, negative = inhibition) at 10uM [%]
Clc1ccc(-c2nc(/C=N/N3CCOCC3)c3ccccn23)cc1 | -5.18
CN(C)CCc1nn[nH]n1 | -0.456
O=C(CCl)NN=C(c1ccccc1)c1ccccc1 | 0.333
Cc1ccc(C)c(C(=O)CN2C(=O)c3ccccc3C2=O)c1 | 9.96
CCOC(=O)C1(C)NC(c2ccco2)C2C(=O)N(c3ccc(C)cc3)C(=O)C21 (stereo not shown) | 11.3
CCC1CCCCN1CCCNC(=O)c1cc2c(=O)oc3ccc(C)cc3c2s1 (stereo not shown) | -69.5
O=C(NCCc1c[nH]c2ccccc12)/C(=C\c1ccco1)NC(=O)c1ccco1 | -21.3
c1ccc(-c2onc(-c3ccco3)c2-c2ccc3c(c2)OCO3)cc1 | 2
COc1ccccc1N(C)C(=O)c1cc(S(=O)(=O)N2CCCC2)cn1C | -3.55
Cn1c(=O)c2c(SC3CCCC3)nc(C3CC3)nc2n(C)c1=O | 18.8
COc1cc(CNCc2ccccn2)ccc1OCc1ccc(Cl)cc1Cl.Cl | -58.1
CCCCN(C(=O)c1cc(OC)c(OC)c(OC)c1)C1=CC2CCC(C1)N2C.Cl (stereo not shown) | -20.2
COc1ccc(-c2cccc(C(=O)Nc3ccc(C)cc3)c2)cc1 | 16.9
CCC1(c2ccccc2)NC(=O)N(CC(=O)Nc2ccccc2N2CCCC2)C1=O (stereo not shown) | 1.38
COc1cccc(=O)c2c(C)n(C)c(C)c12 | -24.7
CC(C)Oc1ccc(/C=C(\NC(=O)/C=C/c2ccco2)C(=O)NCCc2nc3ccccc3[nH]2)cc1 | -28.6
COC(=O)c1ccc(/C=N/Nc2nc3ccccc3[nH]2)cc1 | 11.4
COc1ccc(Cn2c(-c3ccc(Br)cc3)c[n+]3ccccc23)cc1.[Br-] | -8.08
CNS(=O)(=O)c1cc(O)c2c(S(=O)(=O)NC)cccc2c1 | 11
O=C1NC(=O)C2(CCC(C(=O)O)C2)N1 (stereo not shown) | 19.3
CC1CCCC(C)N1C(=C(Cl)Cl)C(=C1SCCS1)[N+](=O)[O-] (stereo not shown) | 16.7
CC1(c2ccccc2)CC(C)(C)N2C(=O)/C(=C3\SC(=S)NC3=O)c3cccc1c32 (stereo not shown) | -0.561

SMILES | hERG current change (%, negative = inhibition) at 10uM [%]
O=C1N=C(N2CCCC2)S/C1=C\c1ccccc1 | 15.2
Clc1cccc(Cc2ccc(Cl)nn2)c1 | -3.46
CCOc1ccc(N2CC(C(=O)NCCc3ccc(F)cc3)CC2=O)cc1 (stereo not shown) | -65.8
CCOc1ccc(C(=O)N2CCN(c3cccc(C)c3C)CC2)cc1 | -79.9
COc1ccc(-n2nnc3c(SCC(=O)N4CCCc5ccccc54)ncnc32)cc1 | 13.6
Cc1cccn2c(=O)nc(SCC(=O)NCc3ccco3)nc12 | 1.37
O=C(CCCSc1nc2ccccc2[nH]1)NCc1ccc(Cl)cc1 | -62.3
Clc1ccc(SCCOCCN2CCCCCC2)cc1.O=C(O)C(=O)O | -73.3
CN1CCN(/N=C/c2c(O)n(Cc3ccc(F)cc3)c(=O)[nH]c2=O)CC1 | 0.78
O=C(O)C1(P(=O)(c2ccccc2)c2ccccc2)CCC1 | -3.46
O=C(NC(Cc1ccccc1)c1ccc2c(c1)OCCCO2)c1ccccc1 (stereo not shown) | 19.1
CCOc1cc(CNCCO)cc(Br)c1OCc1ccc(Cl)cc1.Cl | -16.5
Cc1ccc(OCC(=O)N(Cc2cccs2)C2CCS(=O)(=O)C2)cc1C (stereo not shown) | 4.21
O=C(c1ccc2c(c1)OCCO2)N1CCN(c2ncc(C(F)(F)F)cc2Cl)CC1 | -41.3
Cc1ccccc1NC(=O)COc1coc(CN2CCN(c3ccccc3)CC2)cc1=O | -21.1
O=C(CSc1nnnn1-c1ccccc1)NCC1(N2CCOCC2)CCCCC1 | -21.3
O=C(CSc1nnnn1-c1ccc(Cl)cc1)NNC(=O)c1ccc([N+](=O)[O-])cc1 | -23.2
CC(C)CNC(=O)c1c(N)n(Cc2ccco2)c2nc3ccccc3nc12 | -14.1
CCC(C)CCN1C(N(C)C)=NC[C@@H]1CC(C)C (stereo partly shown) | -11
OC(CN1CCOCC1)c1ccc(F)cc1 (stereo not shown) | 12.6
CC(=O)c1cccc(Nc2cc(C)nc3c(C)cccc23)c1.Cl | -72.8
Cc1ccc(F)cc1NC(=O)N1CCCN(c2ccc(C(F)(F)F)cn2)CC1 | -43.3

SMILES | hERG current change (%, negative = inhibition) at 10uM [%]
CCOc1ccc(NC(=O)CN(C)C(=O)c2cc(-c3ccc(OC)cc3)nc3ccccc23)cc1OCC | -2.15
CN(C(=O)CSc1nc2ccc([N+](=O)[O-])cc2s1)C1CCS(=O)(=O)C1 (stereo not shown) | -55.9
Cc1ccc(Cn2nc(C)c3cc(C(=O)OCC(N)=O)sc32)cc1 | 7.64
CCc1ccc(NC(=O)COc2coc(CN3CCN(c4ccccc4)CC3)cc2=O)cc1 | 12.3
Cc1cc(C(C)(C)C)ccc1OCCN(C)C | -7.47
CC(C)CCNS(=O)(=O)c1cc2c3c(c1)CCN3C(=O)CC2 | 2.2
COc1cccc(NC(=S)N2CCN(c3ccc([N+](=O)[O-])cc3)CC2)c1 | -27.5
CCN(C(=O)COC(=O)C1CCN(S(=O)(=O)c2ccc3c(c2)OCCO3)CC1)C1CCCCC1 | -2.31
COc1ccc(CN(C)CC2CCCN(CCc3ccc(Cl)cc3)C2)cc1OC (stereo not shown) | -88.5
CCN1CCN(C(=O)/C=C/c2ccc(OC)cc2)CC1 | -19.1
CC(=O)c1cccc(N2C(=O)C3C4CCC(C4=C(C)C)C3C2=O)c1 (stereo not shown) | 21.1
O=C(CCS(=O)(=O)c1ccc(Br)s1)NC1CCCC1 | 6.05
CN(C)CCNc1cnn(-c2ccccc2)c(=O)c1Cl | 14.2
O=C(c1cc(C2CC2)nc2ccccc12)N1N=C(C(F)F)CC1(O)C(F)F (stereo not shown) | -18.3
CC1(C)COC(/C=C/c2ccc([N+](=O)[O-])cc2)=N1 | -26.1
COc1cccc(N2CC(C(=O)N3CCC4(CC3)CC(=O)c3ccccc3O4)CC2=O)c1 (stereo not shown) | -53.5
CCn1cc(C2C(C(=O)Nc3cc(C)ccn3)=C(C)NC3=C2C(=O)CC(C)(C)C3)c(C)n1 (stereo not shown) | 11.3
Cc1ccc2nc(N(CCCN(C)C)C(=O)c3ccc(S(=O)(=O)N4CCOCC4)cc3)sc2c1.Cl | -33.9
Clc1ccc(OCCCCN2CCCCC2)cc1.O=C(O)C(=O)O | -65.5
CC(O/N=C/c1ccccc1OC(F)F)C(=O)Nc1cccc(S(=O)(=O)N2CCOCC2)c1 (stereo not shown) | -33.9
